Reference: PubChem BioAssay (NCATS)
Inconclusive results are not listed. Entries that show only a call come without a potency. Unmarked numbers belong to inactive results. The source made the active and inactive calls. The call rests on the fitted dose curve; in most records, active means well fitted inhibition curve with a large enough effect; inconclusive means small, poorly fitted or top-dose-only effect; inactive means flat fitted curve, though single readings scatter.

What was measured:
[1] = qHTS profiling for inhibitors of Plasmodium falciparum proliferation (AID 504749); further: nearly all actives have a fitted effect of over 60% in size; conditions: P. falciparum in erythrocytes, SYBR Green DNA, 72 h
How it was run: (§1)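 SYBR Green fluorescence of parasite DNA, read after lysis and overnight dark incubation, measured growth over 72 h in erythrocyte culture at 0.3% parasitemia and 2.5% hematocrit. Data normalised to DMSO and 0.29 uM artemisinin, with plate-drift correction.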

7G8 = experiment: as above; conditions: P. falciparum in erythrocytes, SYBR Green DNA, 72 h; series mostly up to 28.7 µM
How it was run: as §1

AA1029 = experiment: as above; conditions: P. falciparum in erythrocytes, SYBR Green DNA, 72 h; series mostly up to 28.7 µM
How it was run: as §1

AS120 = experiment: as above; conditions: P. falciparum in erythrocytes, SYBR Green DNA, 72 h; series mostly up to 28.7 µM
How it was run: as §1

ATS95 = experiment: as above; conditions: P. falciparum in erythrocytes, SYBR Green DNA, 72 h; series mostly up to 28.7 µM
How it was run: as §1

C2A = experiment: as above; conditions: P. falciparum in erythrocytes, SYBR Green DNA, 72 h; series mostly up to 28.7 µM
How it was run: as §1

CP185 = experiment: as above; conditions: P. falciparum in erythrocytes, SYBR Green DNA, 72 h; series mostly up to 28.7 µM
How it was run: as §1

CP192 = experiment: as above; conditions: P. falciparum in erythrocytes, SYBR Green DNA, 72 h; series mostly up to 28.7 µM
How it was run: as §1

CP194 = experiment: as above; conditions: P. falciparum in erythrocytes, SYBR Green DNA, 72 h; series mostly up to 28.7 µM
How it was run: as §1

CP201 = experiment: as above; conditions: P. falciparum in erythrocytes, SYBR Green DNA, 72 h; series mostly up to 28.7 µM
How it was run: as §1

CP203 = experiment: as above; conditions: P. falciparum in erythrocytes, SYBR Green DNA, 72 h; series mostly up to 28.7 µM
How it was run: as §1

CP211 = experiment: as above; conditions: P. falciparum in erythrocytes, SYBR Green DNA, 72 h; series mostly up to 28.7 µM
How it was run: as §1

CP215 = experiment: as above; conditions: P. falciparum in erythrocytes, SYBR Green DNA, 72 h; series mostly up to 28.7 µM
How it was run: as §1

CP217 = experiment: as above; conditions: P. falciparum in erythrocytes, SYBR Green DNA, 72 h; series mostly up to 28.7 µM
How it was run: as §1

3D7 = experiment: as above; conditions: P. falciparum in erythrocytes, SYBR Green DNA, 72 h; series mostly up to 28.7 µM
How it was run: as §1

ATS189 = experiment: as above; conditions: P. falciparum in erythrocytes, SYBR Green DNA, 72 h; series mostly up to 28.7 µM
How it was run: as §1

CP191 = experiment: as above; conditions: P. falciparum in erythrocytes, SYBR Green DNA, 72 h; series mostly up to 28.7 µM
How it was run: as §1

[2] = at 28.7 µM (top of the series), parasite line A
[3] = at 28.7 µM (top of the series), parasite line B
[4] = at 12.8 µM (top of the series), parasite line A
[5] = at 12.8 µM (top of the series), parasite line B
Potency means the concentration at half of the fitted maximal effect.

SMILES | activity, negative = inhibition [1, 2] | activity, negative = inhibition [1, 3] | Potency (7G8) | Potency (AA1029) | Potency (AS120) | Potency (ATS95) | Potency (C2A) | Potency (CP185) | Potency (CP192) | Potency (CP194) | Potency (CP201) | Potency (CP203) | Potency (CP211) | Potency (CP215) | Potency (CP217) | activity, negative = inhibition [1, 4] | activity, negative = inhibition [1, 5] | Potency (3D7) | Potency (ATS189) | Potency (CP191)
COc1ccc(C(=O)c2ccccc2)c(O)c1 | -10.8% | 10.2% | 10 µM (active) | inactive | inactive | inactive | inactive | inactive | inactive | inactive | inactive | inactive | inactive | inactive | inactive |  |  |  |  | 
CCOC(=O)Nc1ccc2c(c1)N(C(=O)CCN1CCOCC1)c1ccccc1S2 |  |  |  | inactive | inactive | inactive | inactive | inactive | inactive | inactive | inactive | inactive | inactive | inactive | inactive | 5.76% | 22.5% | inactive | inactive | 
C=C[C@@]1(C)CC(=O)[C@]2(O)[C@@]3(C)[C@@H](O)CCC(C)(C)[C@@H]3[C@H](O)[C@H](OC(C)=O)[C@@]2(C)O1 | -7.28% | 2.74% |  | inactive | inactive | inactive | inactive | inactive | inactive | inactive | inactive | inactive | inactive | inactive | inactive |  |  | inactive | inactive | inactive
CC1CCc2c(N3CCC(O)CC3)c(F)cc3c(=O)c(C(=O)O)cn1c23 (stereo not given) | -29.3% | -19.8% | 11.2 µM (active) |  |  | inactive | inactive |  | inactive | inactive | inactive |  | inactive |  |  |  |  |  |  | 
CCCCNc1ccc(C(=O)OCCOCCOCCOCCOCCOCCOCCOCCOCCOC)cc1 |  |  |  | inactive | inactive | inactive | inactive | inactive | inactive | inactive | inactive | inactive | inactive | inactive | inactive | -21.5% | -9.92% | inactive | inactive | inactive
COc1ccc(CN(CCN(C)C)c2ncccn2)cc1 | 12.9% | 5.48% |  | inactive | inactive | inactive | inactive | inactive | inactive | inactive | inactive |  | inactive | inactive | inactive |  |  | inactive | inactive | inactive
CN1CCN(C2=Nc3cc(F)ccc3Cc3ccccc32)CC1 | -5.08% | -0.186% | 12.6 µM (active) |  |  |  | inactive | inactive | inactive |  | inactive | inactive | inactive | inactive | inactive |  |  | inactive |  | inactive
O=C(CCN1CCN2CCCC2C1)N1c2ccccc2Sc2ccc(Cl)cc21 (stereo not given) | -26.8% | -9.82% | 8.91 µM (active) |  |  |  |  | inactive | inactive | inactive | inactive | inactive | inactive |  |  |  |  |  |  | 
CN1CCC(OC(c2ccccc2)c2ccccc2)CC1 |  |  |  | 2.51 µM (active) |  |  | inactive |  | inactive |  | inactive |  |  |  |  | -11.2% | -2.27% | inactive |  | inactive
CCCCC(CC)COC(=O)/C=C/c1ccc(OC)cc1 (stereo not given) | 10.4% | 11.8% |  | inactive | inactive | inactive | inactive | inactive | inactive | inactive | inactive | inactive | inactive | inactive | inactive |  |  | inactive | inactive | inactive
CCC(C(=O)OCCOCCN(CC)CC)c1ccccc1 (stereo not given) | 5.84% | 5.27% |  |  | inactive | inactive | inactive | inactive | inactive |  | inactive |  | inactive | inactive | inactive |  |  | inactive |  | inactive
